We go through 9 compounds from PubChem BioAssay (NCI).

Some test systems named below: NCI-H23 lung; NCI-H226 lung; NCI-H322M lung; HOP-62 NSCLC; NCI-H460 lung; NCI-H522 lung; A549/ATCC NSCLC; 786-0 renal; COLO 205 colon; DU-145 prostate; K-562 leukemia; MALME-3M melanoma; MDA-MB-231 breast; RXF 393 renal; SF-268 CNS; SF-295 CNS; SF-539 CNS; UACC-257 melanoma; M14 melanoma.
Holding throughout (assay): NCI-60 one-dose screen, 48 h (100 = growth as untreated, 0 = no growth, -100 = all killed)
What all share (conditions): 10 µM unless noted

This is part of a sample that, as a whole, favours compounds with a hit. Of some 83,000 tested, about 20% had one in any assay.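 Cell lines were cultured in 96-well plates, exposed to a single compound concentration, and assessed for percent growth 48 hours later.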 A number with no mark means an inactive call. The source made the active and inactive calls. The calls were made as follows: active = growth percent below 10; inactive = the rest.

`CCc1onc(-c2ccc(OC)cc2)c1-c1ccccc1OCCN(CC)CC`: the growth in the experiment with NCI-H23 lung is 85.4%; in the experiment with NCI-H226 lung, 93.5%; in the experiment with NCI-H322M lung it was 76.6%; in the experiment with HOP-62 NSCLC it was 90.4%; with NCI-H460 lung, 98.7%; with NCI-H522 lung, 88.5%. Further, the growth in the experiment with A549/ATCC NSCLC is 101%; with 786-0 renal, 75.9%; in the experiment with COLO 205 colon, 67%; in the experiment with DU-145 prostate, 96.7%; in the experiment with K-562 leukemia, 70.7%; with MALME-3M melanoma, 97.7%. The growth with MDA-MB-231 breast is 93.3%; in the experiment on RXF 393 renal, 82.2%; with SF-268 CNS, 85.8%; with SF-295 CNS, 79.5%; in the experiment on SF-539 CNS it was 90.2%; in the experiment with UACC-257 melanoma, 111%. Moreover, the growth with M14 melanoma is 76.3%.
Turning to `CCOC(=O)C1=C(C)NC(=S)NC1c1ccccc1` (configuration not stated), the growth in the experiment on NCI-H23 lung is 108%; in the experiment with NCI-H226 lung it was 91.6%; with NCI-H322M lung, 108%; in the experiment on HOP-62 NSCLC, 101%; in the experiment on NCI-H460 lung, 104%; with NCI-H522 lung, 91.6%. The growth in the experiment with A549/ATCC NSCLC was 109%; in the experiment on 786-0 renal it was 101%; with COLO 205 colon, 120%; in the experiment on DU-145 prostate it was 109%; with MALME-3M melanoma, 101%; in the experiment on MDA-MB-231 breast, -95.7% (active). Also, the growth is 117% in the experiment with RXF 393 renal; 91.7% with SF-268 CNS; 103% with SF-295 CNS; 97.2% in the experiment on SF-539 CNS; 101% with UACC-257 melanoma.
As to `CC(=O)CC(c1ccc([N+](=O)[O-])cc1)c1c(O)c2ccccc2oc1=O` (configuration not stated), the growth with NCI-H23 lung is 106%; in the experiment on NCI-H226 lung, 93.9%; in the experiment with NCI-H322M lung, 98.7%; in the experiment with HOP-62 NSCLC, 102%; in the experiment on NCI-H460 lung it was 104%; in the experiment on NCI-H522 lung, 97.3%. The growth in the experiment on A549/ATCC NSCLC was 95.7%; with 786-0 renal it was 95.4%; in the experiment on COLO 205 colon, 112%; with DU-145 prostate it was 106%; in the experiment on K-562 leukemia it was 104%; in the experiment with MALME-3M melanoma, 98.3%. In addition, the growth in the experiment on MDA-MB-231 breast is 95.9%; with RXF 393 renal, 108%; in the experiment on SF-268 CNS, 99%; in the experiment with SF-295 CNS, 104%; in the experiment on SF-539 CNS, 97.1%; in the experiment on UACC-257 melanoma, 120%. For the same compound, the growth in the experiment with M14 melanoma is 102%.
As for `CCCCn1cnc2c(SCc3ccc([N+](=O)[O-])cc3)nc(N)nc21`, the growth with NCI-H23 lung is 96.5%; in the experiment with NCI-H226 lung, 85.6%; in the experiment on NCI-H322M lung, 112%; in the experiment with HOP-62 NSCLC it was 95.2%; in the experiment on NCI-H460 lung, 108%; in the experiment with NCI-H522 lung it was 73.9%. Also, the growth with A549/ATCC NSCLC was 90.6%; in the experiment on 786-0 renal, 79.5%; in the experiment on COLO 205 colon, 105%; with DU-145 prostate it was 123%; with K-562 leukemia, 59.8%; with MALME-3M melanoma, 130%. The growth in the experiment on MDA-MB-231 breast is 82.3%; in the experiment with RXF 393 renal, 106%; in the experiment with SF-268 CNS, 84.4%; in the experiment with SF-295 CNS it was 122%; in the experiment on SF-539 CNS, 94.7%; in the experiment on UACC-257 melanoma it was 97.5%. Moreover, the growth with M14 melanoma was 106%.
Regarding `ClC1(Cl)C2CCCCCCC21` (configuration not stated), the growth in the experiment with NCI-H23 lung is 107%; in the experiment with NCI-H226 lung, 103%; with NCI-H322M lung it was 109%; in the experiment on HOP-62 NSCLC, 108%; with NCI-H460 lung, 107%; in the experiment with NCI-H522 lung it was 84.5%. In addition, the growth with A549/ATCC NSCLC is 98.2%; with 786-0 renal it was 94.9%; in the experiment on COLO 205 colon it was 129%; in the experiment on DU-145 prostate, 121%; in the experiment on K-562 leukemia it was 97.8%; with MALME-3M melanoma it was 107%. Moreover, the growth with MDA-MB-231 breast is 122%; in the experiment with RXF 393 renal, 117%; with SF-268 CNS, 112%; in the experiment with SF-295 CNS, 101%; in the experiment on SF-539 CNS, 117%; with UACC-257 melanoma it was 106%. Moreover, the growth in the experiment with M14 melanoma was 98.7%.
For `CCOC(=O)c1ccc2c(c1)[n+](=O)c(C(=O)c1ccc3ccccc3c1)c(C(F)(F)F)n2[O-]`, the growth in the experiment on NCI-H23 lung was -88.4% (active); with NCI-H226 lung, -93.7% (active); in the experiment with NCI-H322M lung, 67.2%; with HOP-62 NSCLC, -93.8% (active); with NCI-H460 lung, -100% (active); with NCI-H522 lung, -80.1% (active). Besides, the growth with A549/ATCC NSCLC was -26.4% (active); in the experiment with 786-0 renal, -100% (active); with COLO 205 colon it was -100% (active); with DU-145 prostate, -100% (active); in the experiment on MALME-3M melanoma, -69.1% (active); in the experiment on MDA-MB-231 breast, -99.4% (active). For the same compound, the growth is -71.2% (active) in the experiment with RXF 393 renal; -88.8% (active) with SF-268 CNS; -84.8% (active) in the experiment with SF-295 CNS; -100% (active) with SF-539 CNS; -71.7% (active) in the experiment with UACC-257 melanoma.
Regarding `O=C(C(=O)N1CCCC1)c1cn(CCCn2cc(C(=O)C(=O)N3CCCC3)c3cc(Br)ccc32)c2ccc(Br)cc12`, the growth is 80.3% in the experiment on NCI-H23 lung; 85.9% in the experiment on NCI-H226 lung; 82.3% in the experiment on NCI-H322M lung; 56.1% with HOP-62 NSCLC; 53.4% with NCI-H460 lung; 62% with NCI-H522 lung. Further, the growth was 57.8% with A549/ATCC NSCLC; 71.4% in the experiment with 786-0 renal; 106% in the experiment on COLO 205 colon; 62.3% with DU-145 prostate; 81.9% in the experiment on K-562 leukemia; 58.1% with MALME-3M melanoma. The growth in the experiment with MDA-MB-231 breast was 82.1%; in the experiment on RXF 393 renal it was 82.8%; in the experiment with SF-268 CNS it was 53.7%; with SF-295 CNS, -22.4% (active); with SF-539 CNS, 69.5%; in the experiment with UACC-257 melanoma, 76.4%. Further, the growth in the experiment with M14 melanoma is 89.2%.
Regarding `CCN(CC)Cc1cc(Nc2ccnc3ccc(OC)cc23)ccc1O`, the growth was 56% in the experiment on NCI-H23 lung; 56.4% in the experiment with NCI-H226 lung; 38.5% with NCI-H322M lung; 71.2% in the experiment with HOP-62 NSCLC; 20.1% in the experiment on NCI-H460 lung; -1.72% (active) in the experiment on NCI-H522 lung. Also, the growth in the experiment with A549/ATCC NSCLC was 22.5%; in the experiment on 786-0 renal, 18.2%; in the experiment on COLO 205 colon it was 78.2%; in the experiment on DU-145 prostate, 40.5%; in the experiment on K-562 leukemia it was 12.7%; in the experiment on MALME-3M melanoma, 75%. Also, the growth with MDA-MB-231 breast is 58.8%; in the experiment on RXF 393 renal, 48.9%; in the experiment with SF-268 CNS, 53%; in the experiment on SF-295 CNS it was 79%; in the experiment on SF-539 CNS, 64.7%; in the experiment on UACC-257 melanoma, -17.7% (active). Further, the growth in the experiment with M14 melanoma is 29.5%.
As for `CN(C)c1ccc(C2(Cl)c3ccccc3N(C)c3ccccc32)cc1`, the growth with NCI-H23 lung was 44.2%; with NCI-H226 lung, 69.1%; in the experiment on NCI-H322M lung it was 75.9%; in the experiment on HOP-62 NSCLC, 29.9%; with NCI-H460 lung, 36.9%; in the experiment on NCI-H522 lung, 19%. The growth in the experiment with A549/ATCC NSCLC is 60%; with 786-0 renal, 62.1%; in the experiment on COLO 205 colon, 43.1%; with DU-145 prostate, 50.5%; in the experiment on K-562 leukemia it was 51%; in the experiment on MALME-3M melanoma it was 48.5%. In addition, the growth is 69.1% in the experiment on MDA-MB-231 breast; 74% in the experiment with RXF 393 renal; 18.2% with SF-268 CNS; 66.3% in the experiment on SF-295 CNS; 86.9% in the experiment with SF-539 CNS; 54.4% with UACC-257 melanoma. Moreover, the growth with M14 melanoma was 53.4%.
